Each structure is given as a SMILES string. Calls of active or inactive are those of the source.

Z-score and composite z-score data for four molecules are collected here from PubChem BioAssay.

Assay [1] is described as follows: optical density shifts of acrAB sulA E. coli – strain DRC41, OD650, 48 h, E. coli filamentation inducer project, primary screen (AID 1152).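 Further: E. coli MC1000 strain DRC41 lacking acrAB efflux pump and sulA.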 As to conditions: higher = more signal, called active from +8 up or from −8 down.
Assay [2] in a line: probe aLefty1 binding on compound microarray – biochemical, small-molecule microarray, 635/667 nm fluorescence, primary screen (AID 1153).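 Further: score merges spot fluorescence with signal-to-noise ratio from the scanned slide images.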 To be noted: higher = more signal.
Assay [3] can be described thus: plasmodial surface anion channel blockers, osmotic lysis – cell-based, P. falciparum Indochina, OD700, 1 h, primary screen (AID 1154). To be noted: P. falciparum Indochina infected RBC osmotic lysis, higher = more signal, called active from +8 up or from −8 down.
Assay [4] in a line: plasmodial surface anion channel blockers, osmotic lysis – cell-based, P. falciparum Indochina, OD700, 2 h, primary screen (AID 1155).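 Further: lysis reports solute entry through the parasite surface anion channel PSAC.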 As to conditions: P. falciparum Indochina infected erythrocytes, higher = more signal, called active from +8 up or from −8 down.
Assay [5] in a line: changes in parasitized red cell lysis, either direction – P. falciparum Indochina, OD700, 3 h, PSAC antagonist project, primary screen (AID 1156). To be noted: P. falciparum-infected erythrocytes, osmotic lysis, higher = more signal, called active from +8 up or from −8 down.
Assay [6] is described as follows: plasmodial surface anion channel blockers, osmotic lysis – cell-based, P. falciparum Indochina, OD700, 18 h, primary screen (AID 1157). To be noted: P. falciparum Indochina infected erythrocytes, osmotic lysis OD700, 18 h; higher = more signal, called active from +8 up or from −8 down.
Assay [7] is described as follows: S6 kinase pathway phospho-S6 level changes – cell-based, A549, cytoblot, luminescence, serum-stimulated, primary screen (AID 1158).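 Further: serum-stimulated A549 lung adenocarcinoma cells; signal is phosphorylated S6 detected by cytoblot immunostaining with HRP secondary.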 As to conditions: 5 h, higher = more signal.
In assay [8] the target is NADPH oxidase 2 (Homo sapiens) (UniProt P04839). As to the kind of experiment: compounds shifting NOX2 Amplex Red fluorescence – cell-based, HEK293-NOX2, PMA-stimulated, NOX inhibitor project, primary screen (AID 1159). Further: test concentration not given here. As to conditions: 45 min, higher = more signal, called active from +8 up or from −8 down.
Assay [9] has as its target NADPH oxidase 4 (Homo sapiens) (UniProt Q9NPH5). As to the kind of experiment: compounds shifting NOX4 Amplex Red fluorescence – cell-based, HEK293-NOX4, tetracycline-induced, NOX inhibitor project, primary screen (AID 1160). To be noted: HEK293-NOX4, Amplex Red H2O2 fluorescence, 45 min; higher = more signal, called active from +8 up or from −8 down.
The target in assay [10] is NADPH oxidase 5 (Homo sapiens) (UniProt Q96PH1). As to the kind of experiment: compounds shifting NOX5 Amplex Red fluorescence – cell-based, HEK293-NOX5, NOX inhibitor project, primary screen (AID 1161). To be noted: HEK293-NOX5, ionomycin, 45 min, higher = more signal.
Assay [11] can be described thus: compound effects on lung adenocarcinoma cell viability – A549, calcein-AM fluorescence, 48 h, basal, profiling panel (AID 1162). Further: test concentration not given here. To be noted: higher = more signal.
A short description of assay [12]: compound effects on differentiated 3T3-L1 adipocyte viability – cell-based, 3T3-L1 adipocytes, calcein-AM fluorescence, 48 h, basal, profiling panel (AID 1163). Further: test concentration not given here. To be noted: 3T3-L1 adipocytes viability, higher = more signal.
A short description of assay [13]: compound effects on hepatocellular carcinoma cell viability – HepG2, calcein-AM fluorescence, 48 h, basal, profiling panel (AID 1164). Further: test concentration not given here. As to conditions: higher = more signal.
Assay [14] is described as follows: compound effects on multiple myeloma cell viability – MM1S, calcein-AM fluorescence, 48 h, basal, profiling panel (AID 1165).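 Further: viability of MM1S multiple myeloma cells under basal unstimulated conditions; test concentration not given here.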 To be noted: higher = more signal.
The nature of assay [15]: calcein-AM signal in unstimulated myeloma cells – cell-based, calcein-AM fluorescence, 48 h, PK04 Diversity Set, profiling panel (AID 1166).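 Further: cells grown under basal conditions without added stimulus; test concentration not given here.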 As to conditions: RPMI8226 myeloma viability, higher = more signal.
The nature of assay [16]: JC-1 mitochondrial signal, unstimulated HepG2 cells – cell-based, JC-1 fluorescence, 24 h, 100 nL compound, profiling panel (AID 1167). Further: test concentration not given here. To be noted: HepG2 mitochondrial potential, higher = more signal.
Assay [17] in a line: JC-1 mitochondrial signal, unstimulated adipocytes – cell-based, JC-1 fluorescence, 3T3-L1 adipocytes, 24 h, 100 nL compound, profiling panel (AID 1168). Further: test concentration not given here. To be noted: JC-1 mitochondrial fluorescence, higher = more signal, called active from +8 up or from −8 down.
Assay [18] is described as follows: JC-1 mitochondrial signal, unstimulated myeloma cells – cell-based, JC-1 fluorescence, RPMI8226, 24 h, 100 nL compound, profiling panel (AID 1169). Further: test concentration not given here. To be noted: JC-1 mitochondrial potential fluorescence, higher = more signal.
The nature of assay [19]: JC-1 mitochondrial signal, unstimulated MM1S myeloma – cell-based, JC-1 fluorescence, 24 h, 100 nL compound, profiling panel (AID 1170). Further: test concentration not given here. To be noted: MM1S mitochondrial potential, higher = more signal.
A short description of assay [20]: resazurin metabolic signal in A549 cells – cell-based, resazurin fluorescence, 24 h, PK04 Diversity Set, profiling panel (AID 1171). Further: test concentration not given here. As to conditions: A549 viability, higher = more signal, called active from +8 up or from −8 down. For orientation: Resazurin is reduced to fluorescent resorufin, in cell work by metabolically active cells.

Chain of NADPH oxidase 4 (Homo sapiens) (Q9NPH5 whole entry, looked up): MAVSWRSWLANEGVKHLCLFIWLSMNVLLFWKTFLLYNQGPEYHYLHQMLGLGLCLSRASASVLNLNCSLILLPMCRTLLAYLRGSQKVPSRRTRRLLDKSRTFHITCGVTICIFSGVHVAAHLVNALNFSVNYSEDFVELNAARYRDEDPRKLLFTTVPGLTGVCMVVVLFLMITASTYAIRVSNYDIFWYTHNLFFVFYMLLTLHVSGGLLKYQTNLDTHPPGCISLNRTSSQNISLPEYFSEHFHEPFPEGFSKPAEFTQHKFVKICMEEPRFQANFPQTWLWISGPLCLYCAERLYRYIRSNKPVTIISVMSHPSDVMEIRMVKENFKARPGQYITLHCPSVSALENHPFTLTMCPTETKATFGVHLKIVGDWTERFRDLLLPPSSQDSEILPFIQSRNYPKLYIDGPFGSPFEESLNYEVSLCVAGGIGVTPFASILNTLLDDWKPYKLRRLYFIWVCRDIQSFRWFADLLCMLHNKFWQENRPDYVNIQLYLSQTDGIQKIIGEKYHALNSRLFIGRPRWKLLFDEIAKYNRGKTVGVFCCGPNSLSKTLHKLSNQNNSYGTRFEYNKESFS
Chain of NADPH oxidase 5 (Homo sapiens) (Q96PH1 whole entry, looked up): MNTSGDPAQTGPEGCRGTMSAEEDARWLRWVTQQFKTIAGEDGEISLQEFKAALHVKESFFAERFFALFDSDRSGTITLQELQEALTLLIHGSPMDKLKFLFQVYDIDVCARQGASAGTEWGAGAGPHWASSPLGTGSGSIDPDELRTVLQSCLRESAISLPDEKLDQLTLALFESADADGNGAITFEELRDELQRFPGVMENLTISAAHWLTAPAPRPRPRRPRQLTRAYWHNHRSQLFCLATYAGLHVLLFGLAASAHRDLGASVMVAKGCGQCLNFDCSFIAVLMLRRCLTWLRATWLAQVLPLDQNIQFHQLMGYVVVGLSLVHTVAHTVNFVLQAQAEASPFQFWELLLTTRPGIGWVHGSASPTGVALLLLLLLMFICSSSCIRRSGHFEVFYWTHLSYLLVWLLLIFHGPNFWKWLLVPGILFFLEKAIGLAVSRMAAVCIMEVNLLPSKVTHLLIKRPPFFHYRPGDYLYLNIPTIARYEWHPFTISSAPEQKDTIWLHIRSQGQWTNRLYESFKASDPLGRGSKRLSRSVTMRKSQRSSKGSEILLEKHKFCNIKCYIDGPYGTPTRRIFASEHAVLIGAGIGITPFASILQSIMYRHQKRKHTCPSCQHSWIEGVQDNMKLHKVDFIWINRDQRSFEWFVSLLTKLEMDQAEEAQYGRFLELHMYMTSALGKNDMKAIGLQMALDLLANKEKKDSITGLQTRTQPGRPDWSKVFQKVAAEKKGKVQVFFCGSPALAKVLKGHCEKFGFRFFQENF
Chain of NADPH oxidase 2 (Homo sapiens) (P04839 whole entry, looked up): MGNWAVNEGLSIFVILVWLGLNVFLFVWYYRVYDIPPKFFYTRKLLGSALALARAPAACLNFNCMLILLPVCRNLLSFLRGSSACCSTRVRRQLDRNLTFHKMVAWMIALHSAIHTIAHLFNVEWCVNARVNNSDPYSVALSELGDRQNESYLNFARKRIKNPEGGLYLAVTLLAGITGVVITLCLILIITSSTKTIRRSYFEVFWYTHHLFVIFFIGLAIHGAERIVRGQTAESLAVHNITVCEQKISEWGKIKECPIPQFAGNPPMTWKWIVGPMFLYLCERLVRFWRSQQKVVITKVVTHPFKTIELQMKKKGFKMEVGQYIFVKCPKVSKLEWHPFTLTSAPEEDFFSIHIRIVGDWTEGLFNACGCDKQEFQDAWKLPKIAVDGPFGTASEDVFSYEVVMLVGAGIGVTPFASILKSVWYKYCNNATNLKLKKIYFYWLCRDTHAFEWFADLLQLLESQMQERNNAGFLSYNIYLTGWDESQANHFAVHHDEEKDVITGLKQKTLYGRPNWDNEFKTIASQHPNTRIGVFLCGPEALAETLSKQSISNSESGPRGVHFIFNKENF

As for `CO[C@H]1O[C@H](CO)[C@@H](OC(=O)Nc2ccc(Br)cc2)[C@@H]2OC(=O)[C@H](Cc3cccc(Br)c3)C/C=C/C[C@@H](Cc3cccc(Br)c3)C(=O)O[C@@H]12`, the z-score in assay [1] was 1.7 (inactive); in [3], 2.13 (inactive); in assay [4], 0.623 (inactive); in assay [5], -0.147 (inactive); in assay [6], 0.951 (inactive); in [7], 0.0914. The z-score is -1.42 (inactive) in assay [8]; -0.686 (inactive) in assay [9]; 0.0667 in assay [10]; 0.193 in [11]; 0.461 in assay [12]; 0.31 in [13]. In addition, the z-score in assay [14] was -1.37; in assay [15] it was -0.228; in assay [16], -0.741; in assay [17], 1.78 (inactive); in assay [18], -0.209; in assay [19] it was -0.456. In addition, in [20], the z-score is -2.1 (inactive). In addition, the composite z-score in assay [2] is -0.007.
For the molecule `COC(=O)c1c(CC[C@@H](CO)NC(=O)NCCc2c[nH]c3ccccc23)oc(C(=O)Cc2ccccc2)c1C(=O)OC`, the z-score was 0.659 (inactive) in [1]; 7.43 (inactive) in assay [3]; -0.0918 (inactive) in assay [4]; -0.366 (inactive) in assay [5]; -1.01 (inactive) in assay [6]; 0.814 in assay [7]. Also, the z-score in assay [8] was -2.09 (inactive); in [9], -1.16 (inactive); in assay [10], -0.595; in assay [11], -0.22; in [12] it was 1.12; in assay [13], -0.496. Further, the z-score in [14] is 0.49; in assay [15], 0.459; in assay [16], -1.27; in assay [17], -0.484 (inactive); in assay [18], 0.636; in [19], 0.0389. Besides, the z-score in assay [20] is 0.926 (inactive). This molecule gave a composite z-score in [2] of -0.423.
For `C=C[C@H](C)[C@@H](OC(=O)Nc1ccc(SC)cc1)c1ccc(O)c2ccccc12`, the z-score in [1] was -0.751 (inactive); in assay [3] it was 27.7 (active); in assay [4], 9.84 (active); in assay [5], 2.51 (inactive); in assay [6] it was 1.31 (inactive); in [7] it was 1.23. For the same molecule, the z-score in assay [8] was -5.52 (inactive); in assay [9] it was -1.45 (inactive); in assay [10] it was 0.894; in assay [11], -0.89; in assay [12], 0.0148; in assay [13] it was -1.87. In addition, the z-score was -2.68 in assay [14]; -4.27 in assay [15]; -3.23 in assay [16]; -0.475 (inactive) in [17]; -0.934 in [18]; -1.59 in [19]. The z-score in assay [20] was -0.774 (inactive). For the same molecule, in assay [2], the composite z-score was determined as 0.0942.
`CN(C)CCCCCCNC(=O)[C@@H]1C[C@@H]2C(=O)N3CCC[C@H]3C(=O)N2[C@@H]1c1ccc(O)cc1`: the z-score in assay [1] is 1.12 (inactive); in assay [3], 0.974 (inactive); in [4] it was -1.24 (inactive); in assay [5], 1.09 (inactive); in [6], -1.93 (inactive); in [7], 1.12. The z-score in assay [8] was -0.245 (inactive); in assay [9], -0.176 (inactive); in assay [10] it was 0.884; in assay [11] it was 1.26; in assay [12], 1.09; in assay [13] it was 0.773. Further, the z-score was 0.581 in [14]; -0.586 in assay [15]; 1.06 in assay [16]; 0.342 (inactive) in [17]; -0.689 in assay [18]; -0.78 in [19]. Moreover, the z-score in [20] is -0.908 (inactive). In [2], this molecule returned a composite z-score of 0.457.
